# Compounds without any hit were thinned out: in the full panel of roughly 79,000, 15% have a hit. Values without a mark were called inactive. Activity calls are given as the source filed them. No stated cut-off is given here; in the data, active means growth inhibition above about 70%; inactive means the rest.
# What was measured:
# [1] = NCI Yeast Anticancer Drug Screen. Data for the rad50 strain (AID 155);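 further: 0% = growth of vehicle-only cultures of the same strain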; conditions: S. cerevisiae rad50 strain growth inhibition, hits give high values
# Procedure, shortened: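 Relative growth inhibition (compound vs vehicle) was measured in yeast with a defined repair-gene alteration.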
# [2] = NCI Yeast Anticancer Drug Screen. Data for the mec2-1 strain (AID 157); conditions: S. cerevisiae mec2-1 strain, hits give high values
# Procedure, shortened: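 Cells of the genetically defined mec2-1 yeast strain are incubated with test compound. Inhibition of growth is calculated against vehicle-treated controls.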
# [3] = NCI Yeast Anticancer Drug Screen. Data for the sgs1 mgt1 strain (AID 161);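 further: 0% = growth of cultures given vehicle only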; conditions: S. cerevisiae sgs1 mgt1 strain, hits give high values
# Procedure, shortened: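 Mutant yeast exposed to compound; growth scored against vehicle-only wells.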
# [4] = NCI Yeast Anticancer Drug Screen. Data for the cln2 rad14 strain (AID 165);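 further: 0% = growth equal to vehicle treated cultures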; conditions: S. cerevisiae cln2 rad14 strain, hits give high values
# Procedure, shortened: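 The screen exposed genetically defined yeast (cln2 rad14) to test compounds and scored growth inhibition relative to vehicle-treated controls.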
# [5] = NCI Yeast Anticancer Drug Screen. Data for the bub3 strain (AID 167); conditions: S. cerevisiae bub3 mutant strain, hits give high values
# Procedure, shortened: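 Screening used yeast with an engineered genetic alteration affecting cell cycle control. Compound-exposed cultures were compared with vehicle cultures, and reduced growth was taken as inhibition.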
# [6] = NCI Yeast Anticancer Drug Screen. Data for the mlh1 rad18 strain (AID 175); conditions: S. cerevisiae mlh1 rad18 strain growth inhibition, hits give high values
# Procedure, shortened: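 Compound-treated yeast growth, normalised to vehicle controls. Strain bears defined DNA repair mutations.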
# [7] = at 5.0 µM (retest, dose inferred, filed as 0.5)
# [8] = at 50.0 µM (retest, dose inferred, filed as 5.0)
SMILES,"growth inhibition [1, 7]","growth inhibition [1, 8]",growth inhibition ([1]; at 50.0 µM),"growth inhibition [2, 7]","growth inhibition [2, 8]",growth inhibition ([2]; at 50.0 µM),"growth inhibition [3, 7]","growth inhibition [3, 8]",growth inhibition ([3]; at 50.0 µM),"growth inhibition [4, 7]","growth inhibition [4, 8]",growth inhibition ([4]; at 50.0 µM),"growth inhibition [5, 7]","growth inhibition [5, 8]",growth inhibition ([5]; at 50.0 µM),"growth inhibition [6, 7]","growth inhibition [6, 8]",growth inhibition ([6]; at 50.0 µM)
CC(C)[CH2][Sn](=[O])[c]1ccccc1,8%,18%,99.3% (active),5%,11%,99.6% (active),5%,14%,99.5% (active),2%,10%,94.8% (active),8%,10%,99.5% (active),5%,22%,99.2% (active)
CN1CCN(c2ccc3nc(-c4ccc5nc(-c6ccc(N(C)CCCl)cc6)[nH]c5c4)[nH]c3c2)CC1,1%,99% (active),98.4% (active),-10%,99% (active),98.8% (active),-7%,99% (active),98.8% (active),47%,99% (active),98.6% (active),-18%,99% (active),98.8% (active),-16%,99% (active),98.4% (active)
CCCCOOC(=O)c1ccccc1C(=O)OOCCCC,47%,99% (active),99.3% (active),33%,100% (active),99.5% (active),41%,100% (active),99% (active),51%,99% (active),98.7% (active),30%,100% (active),99.5% (active),70% (active),99% (active),98.8% (active)
CN(C)c1ccc(/C=C/c2cc3scc(-c4ccccc4)[n+]3c3ccccc23)cc1,-2%,87% (active),98.7% (active),4%,99% (active),99.5% (active),-1%,99% (active),99.4% (active),-3%,98% (active),99% (active),18%,97% (active),99% (active),14%,99% (active),99.2% (active)
O=C(CBr)OCC(Br)CBr (configuration not stated),98% (active),39%,99.2% (active),99% (active),50%,99% (active),99% (active),36%,99.3% (active),97% (active),-4%,98.8% (active),99% (active),83% (active),99.3% (active),99% (active),49%,98.8% (active)
COC1OC(CO)C(O)C(O)[CH]1[Hg][Cl] (configuration not stated),99% (active),99% (active),99% (active),99% (active),99% (active),99% (active),100% (active),100% (active),99% (active),99% (active),99% (active),99.2% (active),99% (active),99% (active),98.8% (active),99% (active),99% (active),98.8% (active)
O=C(O)C(CSC(c1ccccc1)c1ccccc1)NC(=O)C(c1ccccc1)c1ccccc1 (configuration not stated),6%,86% (active),52.5%,11%,89% (active),83.3% (active),11%,86% (active),69.8%,15%,84% (active),96.2% (active),8%,64%,85.7% (active),9%,88% (active),97.1% (active)
CC1CCCC[N-]1.CC1CCCC[N-]1.N#C[S-].N#C[S-].[Cd] (configuration not stated),20%,87% (active),93.2% (active),9%,52%,66.7%,12%,36%,70.7% (active),7%,69%,58%,10%,26%,67.7%,16%,39%,73% (active)
[C-]#[O+].[C-]#[O+].[Mo].c1ccc([PH+](CC[PH+](c2ccccc2)c2ccccc2)c2ccccc2)cc1.c1ccc([PH+](CC[PH+](c2ccccc2)c2ccccc2)c2ccccc2)cc1,0%,65%,2%,2%,52%,59.3%,-1%,41%,1.3%,-2%,71% (active),2.55%,0%,76% (active),-1.85%,4%,80% (active),-0.8%
N#CS.[Ag],11%,97% (active),60.8%,10%,98% (active),91.7% (active),15%,98% (active),75.2% (active),27%,98% (active),32.7%,25%,98% (active),89.5% (active),-1%,97% (active),89% (active)
COC(=O)[C@]1(C)CCC[C@]2(C)[C@H]3CC4OO[C@@]3(CC[C@H]21)[C@H]1O[C@@]41C(C)C,98% (active),99% (active),92.5% (active),99% (active),99% (active),93.4% (active),99% (active),100% (active),93.7% (active),92% (active),99% (active),92.2% (active),98% (active),99% (active),91.8% (active),98% (active),99% (active),92.3% (active)
C[CH2][Sn]([Cl])([CH2]C)[CH2]C,7%,87% (active),98.3% (active),0%,84% (active),98.1% (active),0%,91% (active),97.3% (active),-6%,60%,80.8% (active),-18%,83% (active),98.2% (active),2%,92% (active),98.2% (active)
[N-]=[N+]=NC1(N=[N+]=[N-])C(=O)NN=C(c2ccccc2)C1=O (configuration not stated),-12%,87% (active),84% (active),15%,91% (active),91.2% (active),4%,83% (active),88% (active),23%,87% (active),86.8% (active),-3%,97% (active),89.7% (active),31%,97% (active),79.7% (active)
CCCC(C)c1ccccc1OP(=S)(S)Oc1ccccc1C(C)CCC (configuration not stated),-3%,-3%,97.3% (active),-2%,-1%,97.8% (active),2%,-2%,97.5% (active),3%,0%,96.5% (active),-5%,0%,95.8% (active),0%,-3%,97.2% (active)

# — PubChem BioAssay (NCI)
